# Assay results taken from PubChem BioAssay (NCATS).
# Records with an inconclusive call do not appear. Values without a mark were called inactive. Calls come from the whole dose curve; as a rule, active = well fitted inhibition curve with a large enough effect; inconclusive = small, poorly fitted or top-dose-only effect; inactive = flat fitted curve, though single readings scatter.
# Target: Calcium and integrin-binding protein 1 (Homo sapiens) (UniProt Q99828)
# Assay: Primary qHTS for Identification of Calcium Integrin Binding Protein 1 (CIB1) Competitor (AID 1508620);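 note: GST tagged CIB1 binding a fluorescein labelled alphaIIb integrin peptide tracer; top concentration of the series differs between compounds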
# Details: CIB1-GST / FITC-alphaIIb peptide fluorescence polarization; series mostly up to 57.7 µM; activity change, negative = inhibition: at the top concentration
# Outline: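 Fluorescence polarization competition: CIB1-GST (1 uM final) preincubated with compound 15 min at room temperature, then FITC-labeled alphaIIb peptide (100 nM final) added for another 15 min. Polarization read at Ex 480/Em 540.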
# % is set by controls: 0 for no effect and ±100 for the full control effect.
# Sequence of Calcium and integrin-binding protein 1 (Homo sapiens) (Q99828 whole entry, looked up): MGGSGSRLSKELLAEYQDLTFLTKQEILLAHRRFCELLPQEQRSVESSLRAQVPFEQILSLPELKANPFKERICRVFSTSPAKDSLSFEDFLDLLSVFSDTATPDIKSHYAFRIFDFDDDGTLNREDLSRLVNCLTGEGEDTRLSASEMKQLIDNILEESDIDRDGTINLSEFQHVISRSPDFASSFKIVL
row,SMILES,"activity change, negative = inhibition"
1,C[C@@H]1O[C@@H](O[C@H]2[C@H](OC(C#N)c3ccc(O)cc3)O[C@H](CO)[C@@H](O)[C@@H]2O)[C@H](O)[C@H](O)[C@H]1O (stereo partly drawn),-2.01%
2,COC12CC3C(C(C)C1=CC(=O)O2)C(O)C(OC(C)=O)C1C(C)(C)C(OC(C)=O)CCC31C (stereo not drawn),2.07%
3,COc1ccc(/C=C/C(=O)O[C@H]2[C@@H]3C=CO[C@@H](O[C@@H]4O[C@H](CO)[C@@H](O)[C@H](O)[C@H]4O)[C@@H]3[C@@]3(CO)O[C@@H]23)cc1O,-0.887%
4,C=C1C[C@@]23CC[C@@H]4[C@](C)(C(=O)O)CCC[C@@]4(C)C2=CC[C@H]1C3,-4.02% [at 114 µM]
5,c1ccc(Nc2nc3c(s2)CCCc2[nH]ncc2-3)nc1,-7.68% [at 114 µM]
6,COc1ccc2c3c1O[C@H]1C[C@@H](O)C=C[C@@]31CCN(C)C2,-1.05% [at 114 µM]
7,COCCCNCC1COc2ccccc2O1 (stereo not drawn),0.556% [at 114 µM]
8,CC(C)(C)c1cc(CN2CCN(CC(O)c3ccc(Cl)cc3)CC2)cc(C(C)(C)C)c1O (stereo not drawn),-4.52% [at 114 µM]
9,CN1C(=O)c2ccccc2-n2c(nc3ccccc3c2=O)[C@@]12O[C@H]2c1ccccc1,-7.65%
10,COc1cccc(-n2nc(C(=O)O)cc2-c2ccc(C3CCCCC3)c(Cl)c2)c1,-3.91% [at 114 µM]
11,CC(C)C1=CCC(C)(O)C(OC2OC(CO)C(O)C(O)C2O)C1 (stereo not drawn),-10.2%
12,COc1cc(-c2cccc(O)c2)cc2c1OCO2,-2.11% [at 114 µM]
13,CC(=O)O[C@@H]1C[C@@]23C[C@@]24CC[C@H](OC2OC[C@@H](O)[C@H](O)[C@H]2O)C(C)(C)[C@@H]4CC[C@H]3[C@]2(C)CC3OC4(C[C@@H](C)C3[C@@]12C)OCC1(C)OC14 (stereo partly drawn),-2.72% [at 30.2 µM]
